TRPM1 prom inh: inhibitors of MITF-dependent TRPM1 promoter reporter, primary screen, cell-based, SK-MEL-5, single point, luciferase; SK-MEL-5 TRPM1 promoter luciferase, 24 h; inhibition, % at 12.5 µM; 330,000 compounds, 0.83% hits;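 active = mean inhibition across replicates of 60% or more, whatever share of single replicates reaches that level; inconclusive = some that reach 60%, reason not given; inactive = mean inhibition across replicates below 60%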
CF NFkB inh: inhibitors of PAF-induced NF-kB signaling, primary screen, cell-based, GFP fluorescence, uHTS | AID 588850, 2011 | inhibition, % at 5 µM | KKLEB NF-kB-GFP reporter, GFP fluorescence overnight | 360,000 compounds, 0.86% hits;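 active = at least 50% inhibition at 5 µM, scaled per plate between neutral and stimulator controls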;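 also: PAF is a Pseudomonas aeruginosa culture filtrate used as stimulus; plate controls were PAF-stimulated DMSO wells for no effect and unstimulated DMSO wells for full effect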
KKLEB cytotox: cytotoxicity in KKLEB CF airway cells, primary screen, cytotoxicity control for CF NF-kB inhibitor project, cell-based, uHTS, fluorescence assay plates. AID 602141, 2011. activity change (cytotoxicity), % at 5 µM. 360,000 compounds, 0.36% hits. KKLEB CF airway cells viability, ATPlite luminescence, overnight; hits give low values; cells stimulated with P. aeruginosa culture filtrate;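 active = corrected activity change at or below -50% at 5 µM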
Shn3 inh set2: reduction of Shn3 3'UTR firefly luciferase signal, primary screen, Schnurri-3 inhibitor project, cell-based, Clone20 osteoblasts, set 2 | Clone20 osteoblast Shn3 3'UTR firefly luciferase, 24 h | inhibition, % at 12.5 µM | 360,000 compounds, 0.52% hits | AID 588674, 2011;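 active = mean inhibition of at least 75% with every replicate also reaching 75%; inconclusive = mean inhibition at least 75% but some replicate below; inactive = mean inhibition below 75%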;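 also: 0% = median of neutral control wells and 100% = pilot-screen positive control compound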
HIF-2a inh: HIF-2a reporter inhibitors, primary screen, luminescence, 786-0 RCC cells | 786-0 RCC cells HIF-2a reporter, luciferase luminescence, overnight | inhibition, % at 18.8 µM | 360,000 compounds, 0.72% hits;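 active = inhibition of the luminescence signal of 40% or more relative to plate controls, in a single-dose primary screen at 18.75 µM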
Peg3 promoter: Peg3 promoter-driven luciferase inhibitors, primary screen, cell-based, HeLa, luciferase luminescence; 360,000 compounds, 1.7% hits; HeLa PEG-Prom luciferase reporter, overnight; inhibition, % at 20 µM; AID 588405, 2011;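 active = inhibition of at least 50% at 20 µM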
Mdm2 MdmX conf: retested Mdm2-MdmX interaction blockers, confirmation, cell-based, luminescence, single concentration, set 2 | shares compounds with HIF-2a inh | SaOS-2 split-luciferase Mdm2/MdmX complementation | inhibition, % at 8 µM | 740 compounds, 99% hits | AID 504601, 2011;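 active = mean inhibition of the luminescence signal across two replicates at or above 26 percent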
HIF-2a conf: HIF-2a reporter inhibitor retest, confirmation, luminescence, 786-0 RCC cells. shares compounds with HIF-2a inh. inhibition, % at 18.8 µM. 1,800 compounds, 56% hits. HIF-2a luciferase reporter luminescence, overnight. AID 651580, 2012;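 active = mean inhibition across four replicates of at least 40 percent at the single tested concentration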
HIF-1a cs: HIF-1a luciferase reporter signal reduction – MiaPaCa-2 cells, single concentration, counter-screen for HIF-2a inhibitor project, confirmation; shares compounds with HIF-2a inh; MiaPaCa-2 HIF-1a luciferase reporter, desferoxamine, overnight; inhibition, % at 18.8 µM; 1,800 compounds, 72% hits; AID 651589, 2012;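 active = mean inhibition of the reporter signal across four replicates at the single tested dose of 50% or more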
An asterisk follows results filed as active; ? = inconclusive; nt = not tested or not shown. Rows were chosen to be rich in hits. Some 2.8% of all compounds tested hit in one or more screens of this group.

SMILES	TRPM1 prom inh	CF NFkB inh	KKLEB cytotox	Shn3 inh set2	HIF-2a inh	Peg3 promoter	HIF-2a conf	HIF-1a cs	others
C[C@H](NC(=O)C1CCN(C(=O)[C@@H]2CCCN2C(=O)OC(C)(C)C)CC1)C(=O)NCc1ccc(F)cc1	nt	-22	5	9	4	16	nt	nt
COc1ccc(/C=C/C(=O)C23CC4CC(CC(C4)C2)C3)cc1CN1CCOCC1	-2	13	-6	-31	44*	48	2	42
COc1ccc(N(C(=O)c2ccco2)C(C(=O)NC2CCCCC2)c2cccs2)cc1OC (stereo not drawn)	2	0	-9	-3	13	11	nt	nt
Cc1ccc(C(=O)c2cccc(N)c2)cc1C	66*	-8	-14	2	84*	-19	93*	56*
CCN(CC)CCOc1ccc2c(c1)C(=NO)c1cc(OCCN(CC)CC)ccc1-2	103*	15	-26	-2	54*	107*	33	107*
Cc1cccc(CS(=O)(=O)c2nnc([C@H](Cc3ccccc3)NC(=O)OC(C)(C)C)o2)c1	75*	69*	-22	97*	8	106*	nt	nt	Mdm2 MdmX conf=103*
CCCn1c(CC)nc([N+](=O)[O-])c1S(=O)(=O)c1ccccc1	?	52*	-27	64	46*	-1	29	47
O=S(=O)(C/C(=C/CO)S(=O)(=O)c1ccccc1)c1ccccc1	78*	99*	-26	94*	87*	95*	98*	105*	Mdm2 MdmX conf=102*
Cc1cccc(N2CCN(C(=O)c3ccc4nccnc4c3)CC2C)c1 (stereo not drawn)	1	19	6	16	4	-2	nt	nt
O=C(c1ccoc1)N1CCN(c2cc(-c3ccccc3)nc3cc(-c4ccc(Br)cc4)nn23)CC1	nt	-22	0	49	-3	28	nt	nt
COC(=O)COc1ccc(S(=O)(=O)N2CCN(c3ccccc3)CC2)cc1	-2	-5	10	-18	48*	18	4	-13
COc1ccc(C(=O)NC(=S)NNC(=O)c2cnccn2)cc1	0	-7	3	75	-30	-5	nt	nt
COc1ccc(/C=C2\CN(Cc3ccccc3)C/C(=C\c3ccc(OC)c(O)c3)C2=O)cc1O	98*	100*	-69*	96*	38	102*	nt	nt	Mdm2 MdmX conf=102*
Cc1ccc(S(=O)(=O)NCCC2=CCCCC2)cc1C(N)=O	20	-26	16	73	7	5	nt	nt
CC(C)C[C@]1(c2ccccc2)ON(c2ccccc2C(F)(F)F)C1=O	1	-8	5	-2	25	33	nt	nt
N#CC1=C(N)Oc2n[nH]c(-c3cccs3)c2C1C1C=CCCC1 (stereo not drawn)	10	18	-2	-18	27	31	nt	nt
NC(=O)c1ccc(NC(=O)COC(=O)CC2Sc3ccccc3NC2=O)cc1 (stereo not drawn)	nt	2	14	-16	-87	2	nt	nt
Cc1ccccc1NC1=C/C(=N\S(=O)(=O)c2cccs2)c2ccccc2C1=O	87*	94*	-93*	98*	93*	102*	nt	nt	Mdm2 MdmX conf=103*
CCn1c(SCC(=O)N/N=C(/C)c2ccncc2)nc2ccccc21	0	-9	-20	nt	1	7	nt	nt
O=C(c1ccccc1)c1cc(Cl)ccc1N1C(=O)C=CC1=O	84*	58*	-14	?	75*	105*	78*	-11
COc1cc(/C=C2\COC/C(=C\c3ccc(O)c(OC)c3)C2=O)ccc1O	79*	91*	-44	nt	93*	101*	nt	nt	Mdm2 MdmX conf=103*
CC(=NNC(=S)Nc1ccc(C)cc1)c1ccccn1	7	-18	14	72	61*	74*	-28	2
O=C(NC1CCCCC1)C(c1cccnc1)N(C(=O)CCl)c1ccccc1Cl (stereo not drawn)	20	10	-8	-14	30	30	nt	nt	Mdm2 MdmX conf=103*
COc1cccc(C(=O)/C=C/c2ccc(OCC#N)c(OC)c2)c1	55	12	-28	3	85*	107*	42*	105*
COc1ccc(-c2noc(CCCC(=O)O)n2)cc1	66*	-1	4	51	84*	9	94*	80*
SMILES	TRPM1 prom inh	CF NFkB inh	KKLEB cytotox	Shn3 inh set2	HIF-2a inh	Peg3 promoter	HIF-2a conf	HIF-1a cs	others
N#Cc1ccccc1S(=O)(=O)Nc1ccc2c(c1)C(=O)OC2	2	-9	0	18	17	2	nt	nt
Cc1ccc(-n2ncc(Br)c(Br)c2=O)cc1	83*	69*	-36	96*	92*	102*	99*	102*
CCCCCc1ccc(OCCCC[n+]2ccc(C)cc2)c(CCCCC)c1	101*	75*	-67*	84	11	100*	nt	nt	Mdm2 MdmX conf=103*
COc1ccc(Cc2ccccc2C(=O)O)cc1	1	-15	7	10	1	5	nt	nt
CC1CCc2nc(NC(=O)c3ccco3)sc2C1 (stereo not drawn)	32	-18	-31	49	43*	18	72*	88*
O=C(NCCNC(=O)c1ccccc1Br)c1cccnc1	1	8	-8	-11	15	15	nt	nt
O=C(NC1CC1)C1CCN(S(=O)(=O)c2ccc(Cl)c([N+](=O)[O-])c2)CC1	75*	-6	9	0	22	41	nt	nt	Mdm2 MdmX conf=102*
CCn1c(/C=C/Nc2ccccc2)[n+](CC)c2cc(Cl)c(Cl)cc21	?	22	-34	88*	68*	104*	-3	88*

Bioassay records from PubChem.
